Among all 68,000 compounds or so, about 2,700 (4%) showed an effect of 50% or more. This is one part of a sample in which strong results are shown more often than they occur.
Each compound was assayed on Plasmodium berghei (assay: Screen against P. berghei liver stage (PbLuc), transformed with Luciferase, at 2uM). Settings: tested at 2 uM.
Assay type: functional, HepG2

SMILES | INHIBITION
O=C(Cc1ccc2c(c1)CCO2)N1CCCC(n2cccn2)C1 (stereo unspecified) | 52.52%
Cn1cc(CN(C(=O)c2ccc(O)c(Cl)c2)C2CC2)cn1 | -33.15%
Cc1cnc(NC2CCc3c(ccc(=O)n3C)C2)nc1 (stereo unspecified) | 58.93%
CNC(=O)c1cc2c(nc1NCC(C)C)CCN(C)CC2 | 20.21%
O=S(=O)(c1ccc2c(c1)OCCO2)N1CCc2ccccc2C1 | 50.57%
O=C(O)C(c1ccc2c(c1)OCCO2)N1CCCCCC1 (stereo unspecified) | 19.56%
Cc1cccc(C(=O)Nc2ccc(OC3CCN(C)CC3)cc2)c1 | 11.63%
O=C(NCc1ccco1)[C@H]1C[C@@H]2CCN(c3cccc(F)c3)C[C@H]2O1 | 45.28%
COC(=O)CCNC(=O)c1ccc(NC(=O)N(C)CC(C)(C)C)cc1 | 6.85%
N#Cc1cccc(C(=O)N2CC(c3nc(-c4cccnc4)no3)C2)c1 | 25.53%
COCc1cn(CC2CCN(Cc3cc(C)[nH]n3)CC2)nn1 | 26.3%
CCC(CC)c1nnc(NC(=O)N2CCC(C(N)=O)CC2)s1 | 23.45%
CN(C)S(=O)(=O)N1CCC2(CCCN(Cc3ccc(F)cc3)C2=O)C1 (stereo unspecified) | -37.84%
Cc1nc(N2CCOCC2)nc2c1CCN(Cc1nccn1C)CC2 | 13.25%
CC(=O)N1CC(C)CN(C(=O)c2cccnc2C)c2ccccc21 (stereo unspecified) | -5.98%
Cc1noc(CCCC(=O)Nc2cc(C(F)(F)F)c[nH]c2=O)n1 | -30.49%
O=C(NCCc1cccs1)N1CCC[C@H]1CO | 55.39%
Nc1nccnc1C1CN(C(=O)c2cnc(C3CC3)nc2)CCO1 (stereo unspecified) | 39.9%
CNC(=O)CN1CCOCC12CCN(C(=O)c1ccccc1)CC2 | -41.11%
Cc1cnc(N)c(C(=O)C2CCN(C(=O)c3cnc(C)cn3)CC2)c1 | 25.72%
COc1ccccc1CNC(C)c1ccc(-n2ccnc2)cc1 (stereo unspecified) | 18.85%
Cc1c(C(=O)N2CCC2(C)C)nnn1-c1cccc2cnccc12 | 9.78%

SMILES | INHIBITION
CCc1nsc(NC2CCOC3(CCCC3)C2)n1 (stereo unspecified) | -9.6%
CSCCc1n[nH]c2c1CN(S(=O)(=O)c1c(C)nn(C)c1C)CC2 | 59.8%
O=C(O)[C@@H]1CN(Cc2c[nH]c(CC3CCCC3)n2)C[C@H]1c1ccccn1 | 50.86%
CCC1CN(Cc2cccc(C(=O)N(C)C)c2)CCN1CCOC (stereo unspecified) | 2.77%
Cc1noc(C)c1-c1cccc(C2CCCNC2)n1 (stereo unspecified) | 29.48%
Fc1ccc(CN2CCCC(c3nccnc3-n3ccnc3)C2)cc1 (stereo unspecified) | 50.74%
COC(=O)[C@@H]1Cc2ncn(C)c2CN1S(=O)(=O)c1ccc(OC)cc1 | 47.42%
CN(Cc1ccc(F)cc1)CC1(O)CCN(C(=O)c2ccn(C)n2)C1 (stereo unspecified) | -21.42%
COc1ccccc1CN1CCC(c2nn(CCN)c3nccnc23)C1 (stereo unspecified) | -6.04%
Cc1nc(-c2ccccc2)nc2c1CCN(Cc1nccn1C)CC2 | 3.18%
CCN(CC)[C@@H]1CN(C(=O)c2ccc(C#N)cc2)[C@@H]2CCCO[C@H]12 | -58.31%
CCS(=O)(=O)N1C[C@H]2CC[C@](O)(c3ccc(C)cc3)[C@H]2C1 | 38.23%
Cc1cnn(CC2CN(Cc3nc(-c4ccccn4)no3)CCO2)c1 (stereo unspecified) | -5.09%
Cn1cc(CN2CC[C@H]3O[C@H](C(=O)NC4CC4)CC[C@H]32)c2ccccc21 | -18.7%
CN(Cc1ccsc1)C(=O)CN1CCOC(Cn2cncn2)C1 (stereo unspecified) | 46.09%
Cc1nc(C)n(CC2CCCN(CCOc3ccccc3C#N)C2)n1 (stereo unspecified) | -70.51%
CN(Cc1ccc2c(c1)OCO2)C(=O)NCCc1cnn(C)c1 | -0.12%
Cn1cc(C2CCCN2Cc2csc(C(C)(C)C)n2)cn1 (stereo unspecified) | -10.66%
COC(=O)[C@H]1C[C@@H](O)CCN1S(=O)(=O)c1cc(Cl)ccc1OC | 55.18%
Cc1cc(NC(=O)NCC(C(C)C)N2CCOCC2)n(C)n1 (stereo unspecified) | 11.63%
O=C(Cn1nc(-c2ccc(F)cc2)oc1=O)NCCc1ccccc1 | 20.57%
Cn1cc(CN2CCCC23CCN(C(=O)c2cccn2C)CC3)cn1 | 1.42%

SMILES | INHIBITION
CCOc1ncccc1NC(=O)Nc1c(C)nn(C(C)C)c1C | -10.87%
CNC(=O)CN1CCOCC2(C1)CN(C(=O)CC(C)C)CCO2 (stereo unspecified) | -1.18%
CCc1cc(NCCN2CCNC2=O)n2nccc2n1 | 25.69%
O=C(NCCc1ccncc1)c1ccc(S(=O)(=O)NC2CCC2)cc1 | 28.85%
CCS(=O)(=O)c1ccccc1N1CCC(NC2CCCC2)CC1 | 27.47%
CCOc1c(F)cccc1C(=O)N(c1cccnc1)C(C)C | -56.64%
FC(F)(F)c1n[nH]c2c1CN(Cc1cn3ccccc3n1)CC2 | -7.14%
O=C(COC1CCCCC1)Nc1ccn(CCc2ccncc2)n1 | 13.99%
Cc1cc(C(=O)N2C[C@H](c3ccccc3)[C@@H](N)C2)c2ccc(F)cc2n1 | 2.31%
O=C(CCN1CCC(C(=O)c2cc(F)ccc2F)CC1)NC1CCCC1 | 64.9%
CCOC(=O)CNC(=O)N1CCOC(Cc2ccc(OC)cc2)C1 (stereo unspecified) | 55.66%
CC(C)(C)C(O)CCNC(=O)c1ccc(F)cc1Cl (stereo unspecified) | -9.71%
CCN1CCC2(C=C(C(=O)NC3CC3)c3ccccc32)CC1 | 57.95%
CCC(C(=O)NC(C)(C)C)n1ccc2ncccc2c1=O (stereo unspecified) | 8.09%
Cc1cc(C(=O)N2CCn3cc(CN4CCOCC4)nc3C2)no1 | 22.68%
CN(C)C1CCCN(C(=O)NCCC(=O)N2CCCCCC2)C1 (stereo unspecified) | -17.01%
CN1CCN(C(=O)CCc2cc(Br)cs2)CC1 | 72.05%
CCN1CC(COC(=O)c2ccc(Br)cc2F)CC1=O (stereo unspecified) | 17.86%
Cc1nc(CN2CCCN(C(=O)CCc3ccco3)CC2)cs1 | 11.2%
C[C@@H](O)[C@H](NC(=O)c1csc2nc(-c3ccccc3F)cn12)C(N)=O | 16.95%
CCOc1ccc(CN(C)C(=O)NC(C)c2nncn2C)cc1 (stereo unspecified) | -27.75%
COCc1cccc(NC(=O)NCCCN(C)S(C)(=O)=O)c1 | 30.98%

SMILES | INHIBITION
Cc1noc(CCNS(=O)(=O)N2CCCC2c2ccco2)n1 (stereo unspecified) | 51.76%
CCOCc1nnc(NCc2cccnc2)o1 | 54.29%
COCCN(C)C(=O)Cn1cccc(OC)c1=O | -14.84%
COC(=O)[C@@H](Nc1nc(C2CCCC2)nc2c1cnn2C)[C@@H](C)O | 40.4%
O=S(=O)(NCCCn1cncn1)c1ccc2c(c1)CCCC2 | -5.74%
CCc1nc(C2CCCN(C(=O)c3ccc(Cl)cc3)C2)no1 (stereo unspecified) | 9.82%
Cc1ccc(C(=O)NC2CCCN(C)C2)c(=O)[nH]1 (stereo unspecified) | 52.84%
COCC(=O)NCc1cccc(Br)c1 | 0.26%
Cc1cnc(Nc2cccc(C3CCCN3C(=O)CO)n2)s1 (stereo unspecified) | 35.31%
Cc1nc(C(=O)N2CCOC(Cc3ccccc3)C2)co1 (stereo unspecified) | 5.76%
Nc1ncccc1C(=O)NCc1ccc(Br)cc1 | 49.69%
Fc1ccc(CN2CCC(c3nccnc3-n3ccnc3)CC2)cc1 | 16.87%
Cc1cc(NC(=O)C(C)Cn2cc(Br)cn2)no1 (stereo unspecified) | 0.55%
CN(C)C(=O)c1ccc2ccc(N3CCN(CC4CC4)CC3)n2c1 | 19.96%
CC(C)c1cccc(N2CCCC3(CCC(=O)N(C4CC4)C3)C2)n1 (stereo unspecified) | -90.99%
COc1ccccc1C(C)CC(=O)N1CCCS1(=O)=O (stereo unspecified) | -29.82%
O=C(Cc1cccs1)N1CCC2(CCCN(CC3CCOCC3)C2)C1 (stereo unspecified) | 54.62%
CCN(C(=O)CS(=O)(=O)c1cc(OC)c(OC)cc1C)C1CC1 | 35.41%
Cc1ccc(-c2ncc(CNc3cnccc3CO)s2)cc1 | -13.13%
CCOCCCNC(=O)C1(C)CCC(=O)N1c1ccccc1OC (stereo unspecified) | -15.25%
CCOC(=O)c1n[nH]cc1CN1CCOC(Cc2ccc(F)cc2)C1 (stereo unspecified) | -142.94%
COC(=O)c1ccc(N(C)C2CCC2)nn1 | 24.36%

SMILES | INHIBITION
CC(C)C[C@H](N)c1nnc(SCC(N)=O)o1 | 31.02%
CN1CCC(c2nc3ccc(-c4ccccc4)cn3n2)CC1 | 54.56%
CN(C)C(=O)c1cnc(-c2ccc3c(c2)OCO3)s1 | -197.6%
CCc1nc(CN2CCCN(C(=O)c3cccn3C)CC2)cs1 | -18.39%
Cc1nc(C)c(CN2CCOC(CNc3cccnn3)C2)s1 (stereo unspecified) | -15.28%
CC(NC(=O)N1CCSC(C)(C)C1)c1noc(-c2ccccc2)n1 (stereo unspecified) | 29.13%
O=C(NCC1CC1)C1CN(c2ncccn2)Cc2ccnn2C1 (stereo unspecified) | 64.37%
Cc1noc(C)c1CCC(=O)N1CCN(CCn2cccn2)CC1 | 2.18%
CCn1cnc(NC(=O)NCC2CCS(=O)(=O)CC2)n1 | 28.85%
CC(C)N(C)Cc1cn2c(n1)CN(C(=O)Cc1ccccc1)CC2 | -47.56%
CCSc1ccccc1C(=O)N1CCC(S(=O)(=O)c2nncn2C)CC1 | 59.08%
CCOCCN1CCN(C=C2NN=C(c3occc3C)O2)CC1CC (stereo unspecified) | 24.82%
COc1ccc(C(=O)N2CCCC2c2cnn(C)c2)cn1 (stereo unspecified) | 80.46%
CCN(CC)CCNC(=O)c1nn(CC)cc1Cl | 54.07%
Cc1cc(F)c(S(=O)(=O)N(C)CCn2cccn2)cc1F | 50.03%
CC1CCc2nc(O)c(C(=O)NCCc3cccs3)cc2C1 (stereo unspecified) | 53.61%
CCn1ncc2[nH]c(-c3cc4c(cc3OC)OCO4)nc21 | 27.42%
CCN(CCO)C[C@@H]1CN(c2cc(C(F)(F)F)cc(C)n2)C[C@@H]1CO | 14.59%

— ChEMBL document CHEMBL4513216, “Probing the Open Global Health Chemical Diversity Library for Multistage-Active Starting Points for Next-Generation Antimalarials” (ACS Infect Dis, 2020)
